# PubChem BioAssay (Tox21)
# Where “and” joins values, the source holds several entries; their conditions need not be identical. Identical values can stand only once. Results filed as inconclusive are left out. Where a call stands in place of a potency, no number is given. Some structures have more than one record in an assay (separate samples or runs), and their calls can disagree. Calls of active or inactive are those of the source. Unless noted, calls come from the whole dose curve; as a rule, active = well fitted curve in the direction sought with a large enough effect in the repeat runs; inconclusive = weak or mixed curves; inactive = no such curve, though single readings can be large; an effect the other way counts as inactive or inconclusive.
# Experiments:
# [1] = qHTS assay to identify small molecule agonists of the estrogen receptor alpha (ER-alpha) signaling pathway in the presence of an antagonist - cell viability counter screen (AID 1259386);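 note: cells exposed to compounds for 22 h at 37 °C before the viability read; nearly all actives have a fitted effect of over 30% in size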; note: potency is the fitted concentration of half-maximal effect
# Method in brief: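 Cells are starved of estrogens for 5 days in charcoal-stripped serum, seeded for 24hr and co-treated with ICI-182,780 (10.0nM final) and test compounds. After 22hr at 37C, viability is read as CellTiter-Fluor fluorescence.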
# [2] = target: Progesterone receptor (Homo sapiens) (UniProt P06401); assay: qHTS assay to identify small molecule agonists of the progesterone receptor (PR) signaling pathway (AID 1346784; calls by dose curve; note: nearly all actives have a fitted effect of over 30% in size; note: potency is the fitted concentration of half-maximal effect)
# Chain of Progesterone receptor (Homo sapiens) (P06401 whole entry, looked up): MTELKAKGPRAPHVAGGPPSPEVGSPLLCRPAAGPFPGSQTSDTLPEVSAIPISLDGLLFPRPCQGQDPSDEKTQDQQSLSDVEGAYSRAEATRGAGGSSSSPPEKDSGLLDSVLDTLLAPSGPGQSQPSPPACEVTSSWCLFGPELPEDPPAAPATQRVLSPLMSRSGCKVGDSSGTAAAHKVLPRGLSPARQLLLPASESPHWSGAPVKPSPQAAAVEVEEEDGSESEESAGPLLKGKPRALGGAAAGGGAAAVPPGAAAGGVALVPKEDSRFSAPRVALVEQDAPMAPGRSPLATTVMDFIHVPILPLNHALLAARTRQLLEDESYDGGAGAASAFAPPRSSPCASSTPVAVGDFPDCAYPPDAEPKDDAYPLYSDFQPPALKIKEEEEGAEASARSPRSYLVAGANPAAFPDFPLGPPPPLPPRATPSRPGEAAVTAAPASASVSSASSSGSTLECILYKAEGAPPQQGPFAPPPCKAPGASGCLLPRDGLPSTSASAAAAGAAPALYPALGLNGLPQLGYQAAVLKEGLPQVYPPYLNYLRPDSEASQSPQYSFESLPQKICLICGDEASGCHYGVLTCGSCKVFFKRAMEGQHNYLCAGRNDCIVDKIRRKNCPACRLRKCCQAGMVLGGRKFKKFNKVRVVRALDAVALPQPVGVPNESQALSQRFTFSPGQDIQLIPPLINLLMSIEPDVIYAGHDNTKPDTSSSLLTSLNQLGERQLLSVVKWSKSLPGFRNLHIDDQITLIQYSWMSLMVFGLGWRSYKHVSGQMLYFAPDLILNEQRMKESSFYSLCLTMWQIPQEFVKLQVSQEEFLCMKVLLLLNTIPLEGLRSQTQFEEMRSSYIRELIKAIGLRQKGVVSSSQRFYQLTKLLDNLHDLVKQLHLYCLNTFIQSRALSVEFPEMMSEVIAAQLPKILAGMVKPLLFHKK
# Method in brief: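 PR-UAS-bla HEK 293T cells carrying a UAS-driven beta-lactamase reporter were seeded in medium with 2% charcoal-stripped FBS, preincubated 6 hr at 37C, then exposed to compounds in DMSO for 16 hr; agonism was read by LiveBLAzer B/G FRET fluorescence.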
# [3] = target: Progesterone receptor (Homo sapiens) (UniProt P06401); assay: qHTS assay to identify small molecule antagonists of the progesterone receptor (PR) signaling pathway (AID 1346795; active = well fitted inhibition curve with a large enough effect in the signal ratio in the repeat runs, not every such curve was filed as active; the % refers to the signal ratio; note: potency is the fitted concentration of half-maximal effect)
# Method in brief: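 PR-UAS-bla HEK293T cells carrying a UAS-driven beta-lactamase reporter were plated in medium with 2% charcoal-stripped FBS and rested 6 hr at 37C. Compounds were added with 1 nM R5020 (final) for 16 hr, then FRET substrate loaded 2 hr at room temperature.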
# [4] = qHTS assay to identify small molecule antagonists of the progesterone receptor (PR) signaling pathway - cell viability counter screen (AID 1346798); note: series mostly up to about 92 µM; nearly all actives have a fitted effect of over 50% in size
# Method in brief: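 PR-UAS-bla HEK293T cells in medium with 2% charcoal-stripped FBS were treated with compounds plus R5020 for 16 hr at 37C. Cell viability was then read by CellTiter-Glo luminescence after 30 min at room temperature in the same wells.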
# [5] = qHTS assay to identify small molecule agonists of the progesterone receptor (PR) signaling pathway - cell viability counter screen (AID 1346799; calls by dose curve; note: nearly all actives have a fitted effect of over 45% in size)
# Method in brief: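 PR-UAS-bla HEK293T cells, 3,000 per well in medium with 2% charcoal-stripped FBS, were preincubated 6 hr at 37C, then exposed to compounds for 16 hr; viability was read as CellTiter-Glo luminescence after 30 min at room temperature.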
# [6] = qHTS assay to identify small molecule antagonists of the TGF-beta/Smad signaling pathway - cell viability counter screen (AID 1346824); note: nearly all actives have a fitted effect of over 50% in size
# Method in brief: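 SBE-bla HEK 293T cells, incubated overnight, then compound plus 0.25 ng/mL TGF-beta1 (stock added) for 5 hr at 37 C. Viability was read in the same wells by CellTiter-Glo luminescence after 30 min at room temperature.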
# [7] = qHTS assay to identify small molecule agonists of the TGF-beta/Smad signaling pathway - cell viability counter screen (AID 1346829); note: top concentration of the series differs between compounds; nearly all actives have a fitted effect of over 45% in size
# Method in brief: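 SBE-bla HEK 293T cells plated overnight, compound exposure 5 hr at 37 C. Viability read in the same wells by CellTiter-Glo luminescence after 30 min at room temperature, following the beta-lactamase read.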
# [8] = Caspase-3/7 induction in HepG2 cells by small molecules, qHTS assay (AID 1346978); note: nearly all actives have a fitted effect of over 15% in size
# Method in brief: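 Wild-type HepG2 cells, 2,000/well, settled 5 hr at 37 C and 5% CO2, then compound-treated for 17 hr; caspase-3/7 activity read by luminescent Caspase-Glo 3/7 after 30 min at room temperature.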
# [9] = Caspase-3/7 induction in CHO-K1 cells by small molecules, qHTS cell viability counter screen (AID 1346979); note: nearly all actives have a fitted effect of over 35% in size; note: potency is the fitted concentration of half-maximal effect
# Method in brief: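 Wild-type CHO-K1 cells were seeded at 1,500 per well, rested 5hr at 37 C, then exposed to compounds in DMSO. After 16hr, CellTiter-Fluor reagent was added and fluorescence read 1hr later as the viability measure.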
# [10] = Caspase-3/7 induction in CHO-K1 cells by small molecules, qHTS assay (AID 1346980); note: nearly all actives have a fitted effect of over 15% in size
# Method in brief: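 Wild-type CHO-K1 cells exposed to compounds for 17hr at 37 C, 5% CO2. Caspase-3/7 activity then measured by Caspase-Glo 3/7 luminescence after 30min at room temperature.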
# [11] = target: Nuclear receptor subfamily 1 group I member 2 (Homo sapiens) (UniProt O75469); assay: Human pregnane X receptor (PXR) small molecule agonists, qHTS assay (AID 1346982); note: nearly all actives have a fitted effect of over 35% in size; note: potency is the fitted concentration of half-maximal effect
# Chain of Nuclear receptor subfamily 1 group I member 2 (Homo sapiens) (O75469 whole entry, looked up): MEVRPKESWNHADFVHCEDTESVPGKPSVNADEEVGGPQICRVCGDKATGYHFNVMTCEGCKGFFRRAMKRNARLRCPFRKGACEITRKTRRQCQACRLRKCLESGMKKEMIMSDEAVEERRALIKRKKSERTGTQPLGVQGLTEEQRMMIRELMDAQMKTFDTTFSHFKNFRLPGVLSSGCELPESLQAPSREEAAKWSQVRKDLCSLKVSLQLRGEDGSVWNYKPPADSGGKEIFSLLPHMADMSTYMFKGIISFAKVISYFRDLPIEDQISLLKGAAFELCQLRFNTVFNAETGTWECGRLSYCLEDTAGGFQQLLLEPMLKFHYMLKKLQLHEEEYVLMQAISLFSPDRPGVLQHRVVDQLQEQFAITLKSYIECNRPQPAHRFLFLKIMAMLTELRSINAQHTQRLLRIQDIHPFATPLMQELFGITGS
# Method in brief: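 Agonist mode qHTS: PXR-Luc HepG2 cells plated 5 hr before DMSO-dissolved compounds were pinned in, cultured 24 hr at 37 C, 5% CO2; ONE-Glo luminescence readout.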
# [12] = target: Cytochrome P450 2D6 (Homo sapiens) (UniProt P10635); assay: Cytochrome P450 Family 2 Subfamily D Member 6 (CYP2D6) small molecule antagonists: luciferase reporter qHTS assay (AID 1671196); note: nearly all actives have a fitted effect of over 50% in size; note: potency is the fitted concentration of half-maximal effect
# Chain of Cytochrome P450 2D6 (Homo sapiens) (P10635 whole entry, looked up): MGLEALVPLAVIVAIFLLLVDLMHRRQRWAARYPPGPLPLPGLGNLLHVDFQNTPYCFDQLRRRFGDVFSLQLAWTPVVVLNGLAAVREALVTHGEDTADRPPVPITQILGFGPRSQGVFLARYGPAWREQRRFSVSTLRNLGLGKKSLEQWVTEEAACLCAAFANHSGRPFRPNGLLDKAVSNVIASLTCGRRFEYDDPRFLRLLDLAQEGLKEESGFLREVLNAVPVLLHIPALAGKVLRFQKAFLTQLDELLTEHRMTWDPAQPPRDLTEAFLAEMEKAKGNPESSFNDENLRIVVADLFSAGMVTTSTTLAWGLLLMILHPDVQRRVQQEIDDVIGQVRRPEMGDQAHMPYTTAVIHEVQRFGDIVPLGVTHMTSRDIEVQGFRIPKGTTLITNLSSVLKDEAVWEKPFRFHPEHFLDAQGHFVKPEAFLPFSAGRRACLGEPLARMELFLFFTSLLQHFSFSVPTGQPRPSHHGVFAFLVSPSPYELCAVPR
# Method in brief: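 P450-Glo format: CYP2D6 converts a proluciferin substrate to luciferin in an NADPH-driven reaction lasting 1 h at room temperature. Light output, proportional to CYP2D6 activity, reflects interference by test chemicals.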
# [13] = qHTS assay to identify small molecule agonists of the TGF-beta/Smad signaling pathway (AID 1346859; active = well fitted activation curve with a large enough effect in the signal ratio in the repeat runs, not every such curve was filed as active; the % refers to the signal ratio; note: series mostly up to about 77 µM)
# Method in brief: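 HEK 293T cells stably carrying a beta-lactamase reporter driven by the Smad binding element were seeded overnight, exposed to DMSO-dissolved compounds for 5 hr at 37 C, 5% CO2, then loaded with FRET substrate for 2 hr at room temperature.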
# [14] = target: Thyrotropin-releasing hormone receptor (Homo sapiens) (UniProt P34981); assay: qHTS assay to identify small molecule antagonists of the thyrotropin-releasing hormone receptor (TRHR) signaling pathway (AID 1346877; active = well fitted inhibition curve with a large enough effect in the repeat runs, not every such curve was filed as active; note: series mostly up to about 51 µM)
# Chain of Thyrotropin-releasing hormone receptor (Homo sapiens) (P34981 whole entry, looked up): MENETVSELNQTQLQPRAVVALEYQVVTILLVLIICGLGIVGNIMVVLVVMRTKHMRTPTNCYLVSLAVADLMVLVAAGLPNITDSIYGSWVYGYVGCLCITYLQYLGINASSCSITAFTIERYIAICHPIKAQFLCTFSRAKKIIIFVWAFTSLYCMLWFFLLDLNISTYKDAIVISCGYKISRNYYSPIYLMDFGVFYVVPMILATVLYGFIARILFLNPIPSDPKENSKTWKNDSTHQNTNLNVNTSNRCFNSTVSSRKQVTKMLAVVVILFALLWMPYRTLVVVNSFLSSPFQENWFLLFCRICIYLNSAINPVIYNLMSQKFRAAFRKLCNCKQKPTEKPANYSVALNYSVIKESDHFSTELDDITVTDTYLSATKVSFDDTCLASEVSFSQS
# Method in brief: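 Cells (TRHR-HEK293) are plated and kept 18 h at 37 °C/5% CO2. A calcium-sensitive dye is added for 2 h, compound follows for 5 min at room temperature, and TRH is then given at 1 nM final.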
# [15] = target: Thyrotropin-releasing hormone receptor (Homo sapiens) (UniProt P34981); assay: qHTS assay to identify small molecule agonists of the thyrotropin-releasing hormone receptor (TRHR) signaling pathway (AID 1346891; calls by dose curve; note: series mostly up to about 58 µM)
# Method in brief: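 TRHR-expressing HEK293 cells were plated 18 h at 37 °C/5% CO2, loaded with calcium dye 2 h at 37 °C, then given compound in DMSO; fluorescence was read kinetically for 3 min at 1 s intervals.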
# [16] = Human pregnane X receptor (PXR) small molecule agonists, qHTS cell viability counter screen (AID 1346977); note: nearly all actives have a fitted effect of over 50% in size; note: potency is the fitted concentration of half-maximal effect
# Method in brief: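 PXR-Luc HepG2 cells in medium with 5% charcoal-stripped FBS were pre-incubated 5hr, then exposed to compounds for 24hr at 37C. Viability was read in the same wells by CellTiter-Fluor fluorescence, reagent added after 23hr with a 1hr incubation.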
# [17] = Caspase-3/7 induction in HepG2 cells by small molecules, qHTS cell viability counter screen (AID 1346981); note: nearly all actives have a fitted effect of over 30% in size; note: potency is the fitted concentration of half-maximal effect
# Method in brief: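 Steps: seed 2,000 HepG2 cells per well; incubate 5 hr at 37 C; pin-add compounds in DMSO; incubate 16 hr; add CellTiter-Fluor; after 1 hr at 37 C and 5% CO2, read fluorescence.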
# [18] = target: Nuclear receptor subfamily 1 group I member 2 (Rattus norvegicus) (UniProt Q9R1A7); assay: Rat pregnane X receptor (rPXR) activation by small molecules, qHTS assay (AID 1346983); settings: rPXR luciferase reporter cells, One-Glo luminescence, 24 h; max activation: stronger effect = higher value; note: nearly all actives have a fitted effect of over 20% in size
# Chain of Nuclear receptor subfamily 1 group I member 2 (Rattus norvegicus) (Q9R1A7 whole entry, looked up): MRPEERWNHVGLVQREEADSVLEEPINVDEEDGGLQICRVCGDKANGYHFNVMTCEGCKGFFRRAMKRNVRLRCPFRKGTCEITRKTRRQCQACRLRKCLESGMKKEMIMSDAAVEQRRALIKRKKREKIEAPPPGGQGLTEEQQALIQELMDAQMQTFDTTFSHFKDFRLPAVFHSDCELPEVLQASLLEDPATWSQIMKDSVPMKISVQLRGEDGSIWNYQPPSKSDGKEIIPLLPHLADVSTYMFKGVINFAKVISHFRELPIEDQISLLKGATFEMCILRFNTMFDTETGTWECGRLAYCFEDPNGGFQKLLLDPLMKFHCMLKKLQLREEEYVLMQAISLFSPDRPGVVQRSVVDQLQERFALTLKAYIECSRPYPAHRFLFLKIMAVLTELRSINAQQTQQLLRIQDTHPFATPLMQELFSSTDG
# Method in brief: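 Cell-based rPXR activation assay: rPXR cells, 2,000 per well, rested 5hr at 37 C, then exposed to compounds in DMSO for 24 hr at 37 C. Luciferase activity read by One-Glo luminescence after 30 min at room temperature.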
# [19] = target: Nuclear receptor subfamily 1 group I member 2 (Homo sapiens) (UniProt O75469); assay: CYP3A4 induction through human pregnane X receptor (PXR) by small molecules, qHTS assay (AID 1346984); note: nearly all actives have a fitted effect of over 40% in size; note: potency is the fitted concentration of half-maximal effect
# Method in brief: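 Steps: seed DPX-2 cells, 5 hr at 37C; pin-transfer compounds; 24 hr at 37C; add Luciferin-IPA (3uM final), 3 hr at 37C; add One-Glo, 30 min RT; read luminescence.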
# [20] = target: Nuclear receptor subfamily 1 group I member 2 (Homo sapiens) (UniProt O75469); assay: Human pregnane X receptor (PXR) activation by small molecules, qHTS assay (AID 1346985); note: nearly all actives have a fitted effect of over 40% in size; note: potency is the fitted concentration of half-maximal effect
# Method in brief: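 DPX-2 cells (HepG2 co-transfected with a PXR response element and a CYP3A4-promoter luciferase construct) were seeded at 2,000 per well, rested 5 hr at 37C, then exposed to DMSO-dissolved compounds for 24 hr. Activation was read as luciferase luminescence.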
SMILES,Potency [1],Potency [2],Potency [3],Potency [4],Potency [5],Potency [6],Potency [7],Potency [8],Potency [9],Potency [10],Potency [11],Potency [12],outcome [13],Potency [14],Potency [15],Potency [16],Potency [17],max activation [18],Potency [19],Potency [20]
O=C(O)CCCCCCCCCCCC(=O)O,inactive,inactive,inactive,inactive,inactive,inactive,inactive,inactive,inactive,inactive,inactive,17.6 µM (active),,,,,,,,
[Na+],inactive,inactive,inactive,inactive,inactive,inactive,inactive,inactive,inactive,inactive,inactive,,inactive,,,,,,,
COC(=O)c1ccc(C)cc1,inactive,inactive,inactive,inactive,inactive,inactive,inactive,inactive,inactive,inactive,inactive,inactive,inactive,inactive,inactive,inactive,inactive,,,
Cc1ccc(/C(=C\CN2CCCC2)c2ccccn2)cc1,inactive,inactive,inactive,inactive,inactive,inactive,inactive,inactive,inactive,inactive,inactive,,inactive,,,,,-1.02% (inactive),inactive,inactive
CCOC(=O)C(C)Oc1ccc(Oc2cnc3cc(Cl)ccc3n2)cc1 (stereo unspecified),inactive,inactive,inactive,inactive,inactive,inactive,inactive,inactive,inactive,inactive,inactive,,,,,inactive,inactive,,,
O=C1OC2(c3ccccc31)c1cc(I)c(O)c(I)c1Oc1c2cc(I)c(O)c1I,13.3 µM (active) [middle of 4 runs],inactive,inactive,inactive,inactive,inactive,inactive,inactive,10.5 µM (active) [middle of 4 runs],inactive,inactive,,inactive,inactive,,7.78 µM (active) [middle of 4 runs],13.3 µM (active) [middle of 4 runs],,,
CCCCCCCCCCCCO,inactive,inactive,inactive,inactive,inactive,inactive,inactive,inactive,inactive,inactive,inactive,,inactive,inactive,,inactive,inactive,,,
COC(=O)CC(=O)OC,inactive,inactive,inactive,inactive,,inactive,inactive,,inactive,inactive,56.7 µM (active) and inactive,inactive,inactive,inactive,inactive,,inactive,,,
CC(=O)[C@H]1CC[C@H]2[C@@H]3CC=C4C[C@@H](O)CC[C@]4(C)[C@H]3CC[C@]12C,inactive,4.85 µM (active),inactive,inactive,inactive,inactive,inactive,inactive,inactive,inactive,24.3 µM (active) and 23.7 µM (active),,inactive,,,inactive,inactive,-3.68% (inactive),inactive,inactive
CN(C)/N=N/c1nc[nH]c1C(N)=O,inactive,inactive,,inactive,inactive,inactive,inactive,inactive,inactive,inactive,inactive,inactive,inactive,inactive,,inactive,inactive,-1.32% (inactive),inactive,inactive
CC(=O)Nc1ccc2c(c1)Cc1cc(NC(C)=O)ccc1-2,inactive,inactive,,inactive,inactive,inactive,inactive,,inactive,inactive,17.2 µM (active) and 7.7 µM (active),inactive,inactive,,,inactive,inactive,,,
CC(=O)OC(C)C,inactive,inactive,,inactive,inactive,inactive,inactive,inactive,inactive,inactive,inactive,,inactive,inactive,inactive,inactive,,,,
CC[C@]12CCCN3CCc4c(n(c5ccccc45)[C@@](O)(C(=O)OC)C1)[C@@H]32,inactive,inactive,inactive,inactive,,inactive,inactive,inactive,inactive,inactive,30.6 µM (active) and 9.44 µM (active),,inactive,,,,inactive,1.48% (inactive),12.6 µM (active),14.1 µM (active)
c1ccc2c(c1)ccc1ncccc12,inactive,inactive,,inactive,inactive,inactive,inactive,inactive,inactive,inactive,60.7 µM (active) and 61.1 µM (active),7.91 µM (active),inactive,inactive,inactive,inactive,,,,
CC1(C)NC(=O)N(c2ccc([N+](=O)[O-])c(C(F)(F)F)c2)C1=O,inactive,inactive,17.2 µM (active) and 11.9 µM (active),inactive,,inactive,inactive,,,inactive,,inactive,inactive,,inactive,inactive,,,,
